# Source: PubChem BioAssay AID2570 (National Center for Advancing Translational Sciences (NCATS), 2010)
# Results filed as inconclusive are left out. A number with no mark means an inactive call. Calls come from the whole dose curve; as a rule, active = well fitted curve in the direction sought with a large enough effect; inconclusive = small, poorly fitted or top-dose-only effect, or another doubt; inactive = no such curve, though single readings can be large or run the other way.
# Molecular target: Vasopressin V1b receptor (Homo sapiens) (UniProt P47901)
# Assay: Counterscreen Concentration-Response Assay for Antagonists of the Neuropeptide S Receptor: Vasopressin Receptor Calcium Signal Transduction
# Settings: CHO-AVPR1B, vasopressin-stimulated calcium fluorescence, FDSS
# Outline: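 CHO cells stably expressing human AVPR1B, calcium-dye loaded, were given compound, then stimulated with 60 nM vasopressin in HBSS/0.1% BSA. Peak kinetic fluorescence was normalized to DMSO and no-signal controls; AC50 from Hill fits.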
# Vasopressin V1b receptor (Homo sapiens), sequence (P47901 whole entry, looked up): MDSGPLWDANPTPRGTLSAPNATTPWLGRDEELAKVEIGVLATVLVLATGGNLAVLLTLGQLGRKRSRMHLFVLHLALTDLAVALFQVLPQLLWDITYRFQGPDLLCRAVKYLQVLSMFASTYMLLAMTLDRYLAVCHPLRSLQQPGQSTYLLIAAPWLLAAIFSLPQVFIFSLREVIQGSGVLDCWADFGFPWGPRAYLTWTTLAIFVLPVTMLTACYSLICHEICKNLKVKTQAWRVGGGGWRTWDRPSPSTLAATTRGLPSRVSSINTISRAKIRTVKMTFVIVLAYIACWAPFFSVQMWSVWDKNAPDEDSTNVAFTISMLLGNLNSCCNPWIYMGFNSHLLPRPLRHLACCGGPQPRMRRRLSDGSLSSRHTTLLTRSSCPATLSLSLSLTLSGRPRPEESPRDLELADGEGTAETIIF
smiles,measurement,value
COc1cccc(C2C(C#N)=C(NC(=O)NCc3ccccc3)Oc3ccc4ccccc4c32)c1 (stereo unspecified),max response,-21.8%
